Rows were chosen to be rich in hits. Some 4.7% of all compounds tested hit in one or more screens of this group.
ATXN2 expr inh: inhibitors of ATXN2 expression; HEK-293 ATXN2-luciferase reporter, luminescence, 24 h; AID 1745845; Potency, µM (titrated, usually from 57 µM), for the others: top-dose activity change, negative = inhibition, actives largely listed as inhibitors; hit rate 0.72% among 360,000; note: potency is the fitted concentration of half-maximal effect; % is set by controls: 0 for no effect and ±100 for the full control effect; nearly all actives have a fitted effect of over 55% in size
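ATXN2-luciferase reporter cells (luciferase flanked by upstream and downstream ATXN2 gene portions) were treated 24 h at 37 °C with compounds at up to 57 uM. SteadyGlo luminescence gave expression; GF-AFC fluorescence gave viability.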
DRD3 agonist: D3 dopamine receptor (human) agonism | P35462 | D3R DiscoveRx beta-arrestin cells, luminescence, 90 min | max activation, % | hit rate 0.58% among 410,000 | AID 652048; in the data active = max activation above about 30%; note: 0% is about no effect
Target sequence (P35462 whole entry, looked up): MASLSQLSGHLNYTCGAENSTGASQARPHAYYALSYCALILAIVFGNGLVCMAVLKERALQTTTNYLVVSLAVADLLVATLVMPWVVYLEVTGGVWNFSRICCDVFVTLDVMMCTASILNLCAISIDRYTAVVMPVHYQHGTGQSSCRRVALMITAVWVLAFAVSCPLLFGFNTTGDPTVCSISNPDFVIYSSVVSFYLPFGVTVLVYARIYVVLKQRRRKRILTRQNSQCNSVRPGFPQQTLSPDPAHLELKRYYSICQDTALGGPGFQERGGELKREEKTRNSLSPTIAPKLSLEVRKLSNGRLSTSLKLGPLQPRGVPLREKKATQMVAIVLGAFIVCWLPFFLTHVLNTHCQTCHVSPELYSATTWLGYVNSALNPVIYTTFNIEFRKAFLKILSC
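Cells at 1500/well, incubated overnight, then treated with pinned compounds (dopamine as control) for 90 min at 37 degrees C. DiscoveRx reagent added for 30 - 60 minutes at room temperature; luminescence read.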
TGFb SMAD3 inh: blocks TGF-b signaling; HepG2 CAGA-GFP TGF-b/SMAD3 reporter, GFP fluorescence, 18 h; TGF-beta stimulated, 500 pg/mL final; Potency, µM (top dose mostly 46.1 µM), without a hit: at the highest dose activity, negative = inhibition, most hits filed as inhibitors; hit rate 1.2% among 410,000; note: potency is the fitted concentration of half-maximal effect; % is set by controls: 0 for no effect and ±100 for the full control effect; nearly all actives have a fitted effect of over 65% in size
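TGF-beta reporter screen: HEPG2 CAGA-GFP, 1% FBS, 500 pg/mL TGF-beta final, 18 h; per-cell GFP summed per well; curves fitted and categorized by class.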
D3 antag: D3 dopamine receptor (human) antagonism. max response, negative = inhibition, %. hit rate 2.5% among 360,000. AID 652054. P35462. D3R cells, DiscoveRx beta-arrestin luminescence, antagonist mode; stronger effect = lower value; in the data active = max response below about -50%; inconclusive = no clear call, values can overlap the other calls; note: % is set by controls: 0 for no effect and ±100 for the full control effect
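Cells expressing the human receptor were seeded at 1500 cells/well, incubated overnight at 37 degrees C in 5% CO2, then exposed to library compounds with dopamine controls for 90 minutes at 37 degrees C before luminescent detection.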
HepG2 tox-1: kills HepG2 cells in TGF-b inhibitor counter-screen | HepG2 CAGA-GFP viability, ATP luminescence, 18 h | Potency, µM (titrated, usually from 46.1 µM), for the others: at the top dose activity change, negative = cytotoxicity, actives largely listed as cytotoxic | hit rate 0.76% among 410,000 | AID 588856; note: potency is the fitted concentration of half-maximal effect
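HepG2 CAGA-GFP cells (1000/well, DMEM with 1% FBS) received compound, then TGF-beta at 500 pg/mL final, and were incubated 18 hours at 37 degrees C. Viability was read by CellTiter-Glo luminescence. Media-only wells were set as complete cell-killing and DMSO as no toxicity.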
S2 tox: cell viability loss in ATXN counter-screen; Potency, µM (doses to about 56.7 µM), most hits filed as cytotoxic; S2 cells (HEK-293 line with an ATXN2-luciferase reporter) viability, CellTiter-Fluor protease fluorescence, 24 h; AID 651635; hit rate 0.49% among 400,000; note: potency is the fitted concentration of half-maximal effect; nearly all actives have a fitted effect of over 40% in size
TGFb CAGA inh: confirmation of TGF-b signaling inhibitors in HepG2 reporter cells | shares compounds with TGFb SMAD3 inh | HepG2 CAGA-GFP TGF-b reporter, GFP fluorescence, 18 h; cells stimulated with TGF-beta, 500 pg/mL | Potency, µM (titrated, usually from 46.1 µM), without a hit: at the top dose activity, negative = inhibition, actives largely listed as inhibitors | hit rate 63% among 1,600; note: potency is the fitted concentration of half-maximal effect; % is set by controls: 0 for no effect and ±100 for the full control effect; nearly all actives have a fitted effect of over 65% in size
HepG2 tox-2: HepG2 cytotoxicity, TGF-b inhibitor counterscreen; shares compounds with TGFb SMAD3 inh; HepG2 CAGA-GFP viability, ATP luminescence, 18 h; cells stimulated with TGF-beta, 500 pg/mL; Potency, µM (highest dose often 46.1 µM), without a hit: top-dose activity, negative = cytotoxicity, most hits filed as inhibitors; hit rate 27% among 1,600; AID 720535; note: potency is the fitted concentration of half-maximal effect; % is set by controls: 0 for no effect and ±100 for the full control effect; nearly all actives have a fitted effect of over 70% in size
CCL64 TGFb inh: TGF-b inhibition, CCL64 orthogonal assay | hit rate 41% among 1,600 | shares compounds with TGFb SMAD3 inh | CCL64 CAGA-GFP reporter, TGF-b stimulated, GFP fluorescence, 18 h | Potency, µM (top dose mostly 46.1 µM), for the others: at the top dose activity, negative = inhibition, actives largely listed as inhibitors | AID 720536; note: potency is the fitted concentration of half-maximal effect; nearly all actives have a fitted effect of over 65% in size
TGFb COP inh: validation of TGF-b inhibitors in HepG2 COP promoter reporter; shares compounds with TGFb SMAD3 inh; HepG2 COP-GFP TGF-b reporter, GFP fluorescence, 18 h; cells stimulated by added recombinant TGF-beta; Potency, µM (highest dose often 46.1 µM), for the others: top-dose activity, negative = inhibition, most hits filed as inhibitors; hit rate 3% among 1,600; AID 720537; note: potency is the fitted concentration of half-maximal effect; nearly all actives have a fitted effect of over 70% in size
* hit, by the source's call; i = inactive; ? = inconclusive; . = no result shown. Unless noted, calls come from the whole dose curve; as a rule, active = well fitted curve in the direction sought with a large enough effect; inconclusive = small, poorly fitted or top-dose-only effect, or another doubt; inactive = no such curve, though single readings can be large; an effect the other way counts as inactive or inconclusive.

SMILES | ATXN2 expr inh | DRD3 agonist | TGFb SMAD3 inh | D3 antag | HepG2 tox-1 | S2 tox | TGFb CAGA inh | HepG2 tox-2 | CCL64 TGFb inh | TGFb COP inh
Cc1ccc(-c2nnc3ccc(SCC(=O)OCc4ccccc4)nn23)cc1 | . | . | -2.3% | . | -6.7% | . | . | . | . | .
Cc1cc(Nc2cccc([N+](=O)[O-])c2)n2c(nc3ccccc32)c1C#N | 8.91µM* | 3.5 | 1.58µM* | -93.1* | -40.1% | ? | ? | ? | 5.17µM* | 32.9%
O=C1OCCN1C(=O)[C@H]1[C@H](c2ccccc2)C(c2cccc(Cl)c2)=NN1c1ccc(Br)cc1 | -1.1% | 3.4 | ? | 0.5 | -15.4% | . | ? | -16.8% | 22.7% | 3.1%
C=CC(=O)Nc1cccc(Oc2ccnc(Nc3ccc(N4CCN(C)CC4)cc3)n2)c1 | 0.0% | -23.8 | 12.6µM* | -7.6 | -10.0% | ? | 14.6µM* | 23.1µM* | 11.6µM* | 21.7%
CCOC(=O)C1=C[C@@H](C(C)(C)C)N(S(=O)(=O)c2ccc(OC)cc2)[C@H]1c1ccccc1 | -9.3% | 4.5 | 11.2µM* | 9.0 | -20.3% | i | 9.2µM* | -28.8% | -29.2% | -3.2%
COc1ccc(-n2cnc3cc(C(=O)NC4CCCCCC4)ccc32)cc1 | -1.6% | -13.6 | 7.0% | . | -15.1% | i | . | . | . | .
CC(C)(OCc1nn(Cc2ccccc2)c2ccccc12)C(=O)O | -1.6% | . | . | . | . | . | . | . | . | .
COc1ccc(Nc2nc(N3CCCC3)nc3ccccc23)c(OC)c1 | 10µM* | 2.2 | 10µM* | -17.8 | -57.5% | 20µM* | ? | ? | ? | 66.1%
Oc1ccc(C[C@H]2CNC(=S)N2CC2CCCN2C[C@H](Cc2ccccc2)N2C[C@H](Cc3ccc(O)cc3)N(CC3CCCCCC3)C2=S)cc1 (some centres undefined) | ? | -21.5 | 10µM* | 10.7 | -81.6% | ? | 20.6µM* | ? | 8.2µM* | 82.1%
O=C(Nc1ccc([N+](=O)[O-])cc1)Nc1ccc(OC(F)F)c(Cl)c1 | 12.6µM* | -2.4 | 4.47µM* | 3.5 | 12.6µM* | . | 13µM* | 5.8µM* | 3.66µM* | ?
CCOC(=O)c1[nH]c2c(c1Cc1ccccc1)C(=O)CC(c1ccc(OC)cc1)C2 (centres undefined) | -31.6% | -12.8 | ? | . | -5.0% | i | . | . | . | .
CCC(C)Oc1cc(-c2ccnc(Nc3cccc(Cl)c3)n2)ccn1 (centres undefined) | ? | 26.2 | 7.08µM* | 35.4 | 2.4% | i | 5.8µM* | ? | 6.51µM* | 42.0%
COc1cccc(-c2cnc3c(NC=O)cc(-c4ccccc4Oc4ccccc4)cn23)c1 | -23.4% | 3.6 | 10µM* | 18.2 | -17.4% | i | 11.6µM* | -20.5% | ? | 27.9%
CN1N=C(C(=O)N2CCOc3ccc(CN4CCCC(C(=O)c5cccnc5)C4)cc3C2)CCC1=O (centres undefined) | . | . | . | . | . | i | . | . | . | .
CCC(=O)NC(c1ccco1)c1cc(Cl)c2cccnc2c1O (centres undefined) | ? | -4.9 | ? | ? | -11.6% | i | -29.8% | -24.7% | 9.2µM* | 16.5%
Cc1ccc(-c2c(C(=O)NCc3ccc(F)cc3)oc(=O)c3ccccc23)cc1 | 0.9% | 5.1 | ? | 4.4 | -34.6% | i | ? | -21.2% | -20.4% | -2.2%
Cc1sc2ncnc(N3CCC(C(=O)Nc4nc(-c5cccs5)cs4)CC3)c2c1C | 40.8% | 13.8 | ? | 50.6 | -1.2% | ? | 7.31µM* | ? | ? | 26.7%
O=C(CN1CCN(c2ccccn2)CC1)Nc1ccc(Oc2ccccc2)cc1 | -12.3% | 24.5 | -1.9% | 11.7 | -36.7% | i | . | . | . | .
COc1ccc(CN2C[C@H]3CCCN3c3cc(Br)ccc3S2(=O)=O)cc1 | -6.8% | -36.9 | 10µM* | ? | -20.5% | ? | 8.2µM* | -2.5% | ? | -22.4%
CCn1c2ccccc2c2cc(NC(=O)c3cc(OC)c(OC)c(OC)c3)ccc21 | -3.5% | 3.0 | 0.794µM* | -6.1 | 10.7% | ? | 0.366µM* | -28.7% | 1.3µM* | 16.5%
CC(C)OCCCn1c(SCc2cccc(Br)c2)nc2c(sc3ccccc32)c1=O | 13.1% | -20.9 | -6.8% | . | 1.2% | i | . | . | . | .
CC(=O)c1cc2ccccc2c2ccccc12 | . | . | -14.6% | . | -20.8% | . | . | . | . | .
NC(c1csc(NC(=O)Nc2ccccc2)n1)C1CCCCC1 (centres undefined) | -5.5% | -6.0 | ? | 2.1 | -82.4% | i | . | . | . | .
Cc1sc2ncnc(N/N=C/c3cccc(O)c3)c2c1C | 40.2% | 8.3 | ? | 10.3 | -27.0% | . | . | . | . | .
Cc1ccc(C)c(N2CCN(Cc3csc(C)c3)CC2)c1 | . | -38.0 | -32.5% | . | -32.9% | . | . | . | . | .
Cn1nc(-c2ccccc2F)c2cc(C(=O)NCc3ccccc3Cl)sc21 | -6.2% | 3.5 | -4.9% | . | -30.5% | i | . | . | . | .
CC1(C)CC(=O)C2=C(C1)OC(N)=C(C#N)C2c1ccc(OC(=O)N2CCOCC2)cc1 (centres undefined) | 4.4% | -3.4 | -0.5% | -13.2 | 4.1% | i | . | . | . | .
CCc1ccc(CN(C(=O)c2nc(SC)ncc2Cl)C2CCS(=O)(=O)C2)cc1 (centres undefined) | 5.7% | -0.2 | -17.8% | . | -51.4% | i | . | . | . | .
CCOC(=O)c1c(NC(=O)c2cc(=O)c3cc(C)ccc3o2)sc2c1CCCC2 | 3.0% | 8.5 | 0.2% | . | 9.2% | i | . | . | . | .
O=C(Cc1cccs1)Nc1nc2c(ccc3ccccc32)s1 | -0.5% | -6.2 | 14.1µM* | 12.2 | -26.3% | i | 16.4µM* | -18.9% | ? | -3.1%
